# The whole screen tested about 420,000 compounds, of which about 50,000 (12%) were called active. A call without a number means that no potency is given here. Another 26% or so got no clear call; they are omitted. Calls come from the whole dose curve; as a rule, active = well fitted inhibition curve with a large enough effect; inconclusive = small, poorly fitted or top-dose-only effect; inactive = flat fitted curve, though single readings scatter. Only a selection was taken, and actives are over-represented in it overall.
# Assay: qHTS for Inhibitors of human tyrosyl-DNA phosphodiesterase 1 (TDP1): qHTS in cells in presence of CPT; note: nearly all actives have a fitted effect of over 55% in size
# Conditions: chicken DT40 Tdp1-/-;hTDP1 cells + 20 nM CPT, ATP luminescence, 48 h; series mostly up to 46.2 µM
# Summary of the method: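 Cell growth measured by CellTiter-Glo luminescence after a minimum 48 h, 37 C compound exposure with 20 nM CPT in Tdp1-knockout DT40 cells stably expressing hTDP1, seeded 400/well; qHTS titration format.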
# Potency is the fitted concentration of half-maximal effect.
row,Compound,Potency
1,COc1ccc(S(=O)(=O)NC(C)C)cc1C(=O)NC1CCCCC1,inactive
2,Cc1ccc(NC(=O)c2nc(S(=O)(=O)Cc3cccc(C)c3)ncc2Cl)cc1,0.651 µM (active)
3,O=C(NCCCO)C(=O)Nc1c2c(nn1-c1ccccc1)CSC2,inactive
4,CCOc1nc(NCCN2CCOCC2)nc(Nc2ccc(C)cc2)n1,inactive
5,COc1ccc(CCn2cc3c(c2-c2ccc(Br)cc2)c(=O)n(C)c(=O)n3C)cc1OC,23.1 µM (active)
6,CCC1=Nc2cc(C(=O)NCCCOC(C)C)ccc2Sc2ccc(C)cc21,0.92 µM (active)
7,COc1ccc(OC)c(C(=O)c2ccc(Cl)cc2)c1,inactive
8,COCCCNC(=O)CN1C(=O)CSc2ccc(S(=O)(=O)N3CCOCC3)cc21,inactive
9,CCCC12CN3CC(C)(CN(C1)C3c1ccccc1Cl)C2=O (stereo not drawn),inactive
10,CC(=O)c1ccc(S(=O)(=O)N(C)CCCC(=O)N(C)Cc2ccccc2F)cc1,inactive
11,Nc1ncnc2c1cnn2C1CC(O)C(CO)O1 (stereo not drawn),inactive
12,O=C(CSCc1c(Cl)cccc1Cl)NN1C(=O)c2ccccc2C1=O,inactive
13,COc1cccc(CNc2nccn(-c3ccc(OC)c(OC)c3)c2=O)c1,inactive
14,CCOc1ccc(NC(=O)c2cc(C)nc3ccccc23)cc1,inactive
15,O/N=C(\C[n+]1ccccc1)c1ccc(Br)cc1,inactive
16,Cc1nn(-c2ccccc2)c(C)c1/C=C/C(=O)OC(C)C(N)=O (stereo not drawn),inactive
17,NC(=O)NC(=O)C(OC(=O)CCNS(=O)(=O)c1ccccc1)c1ccccc1 (stereo not drawn),inactive
18,Clc1ccc(-c2nc3ccccn3c2CN2CCSCC2)cc1,29.1 µM (active)
19,Cc1c(OC(C)C(=O)N[C@@H](Cc2ccccc2)C(=O)O)ccc2c3c(c(=O)oc12)CCCC3 (stereo partly drawn),inactive
20,Cc1ccc(NC(=O)CCNC(=O)c2ccc([N+](=O)[O-])cc2)cc1S(=O)(=O)N1CCOCC1,inactive
21,COc1cc2c(=O)c(S(=O)(=O)c3ccc(C(C)C)cc3)cn(Cc3ccccc3C)c2cc1OC,6.51 µM (active)
22,Cc1cc(-c2csc(N)n2)c(C)n1Cc1ccccc1,inactive
23,COc1ccc(NC(=O)C(CC(C)C)NS(=O)(=O)c2ccc3c(c2)CCN3C(C)=O)cc1OC (stereo not drawn),inactive
24,O=C(NC(=S)N1CCc2ccccc21)c1ccco1,inactive
25,C[C@H](CO)N1C[C@H](C)[C@@H](CN(C)Cc2ccc3c(c2)OCO3)OCc2cnnn2CCCC1=O,inactive
26,CC1=NN(c2ccc(Cl)c(C(=O)O)c2)C(=O)/C1=C/c1ccc(-c2ccccc2[N+](=O)[O-])o1,inactive

row,Compound,Potency
1,CC(=O)CCC(=O)c1ccc2ccccc2c1,inactive
2,Cc1cc2c(cc1C)C(c1cccc(OC(C)C)c1)CC(=O)N2 (stereo not drawn),16.4 µM (active)
3,O=C1c2ccccc2S(=O)(=O)N1Cc1c(F)cccc1Cl,inactive
4,CN1c2ccc(C=O)c3c(C=O)ccc(c23)N(C)C1(C)C,20.6 µM (active)
5,Cc1ccc2nc(COc3cccc(NC(=O)Nc4ccc(C)c(Cl)c4)c3)cc(=O)n2c1,inactive
6,CC[C@H](C)C(=O)N[C@H]1CCCN1C(=O)/C=C/c1ccccc1,inactive
7,COc1cc(/C=N\NC(=O)C2C(=O)NCC2c2ccccc2)cc(OC)c1O (stereo not drawn),inactive
8,CCn1c2ccccc2c2cc(NC(=O)CNC)ccc21,inactive
9,COc1cc(C(=O)NCc2nnc(SCC(=O)Nc3nc4ccc(C)cc4s3)o2)cc(OC)c1OC,4.11 µM (active)
10,COc1cccc2sc(N(CCCN(C)C)C(=O)C(c3ccccc3)c3ccccc3)nc12,20.6 µM (active)
11,COC(=O)C1CCCCN1C(=O)c1ccc(OC2CCN(C(C)=O)CC2)c(OC)c1 (stereo not drawn),inactive
12,Cc1ccc(C(=O)Nc2ncccc2C)cc1S(=O)(=O)N1CCOCC1,inactive
13,O=C(NC1CCCCC1)C1c2ccccc2C(=O)N1Cc1ccco1 (stereo not drawn),inactive
14,OCCCNc1nccc(-c2cc(Nc3cccc(Cl)c3)ncn2)n1,1.16 µM (active)
15,O=C(NCCC1CCCCN1S(=O)(=O)c1ccccc1)C(=O)NCC1CCCO1 (stereo not drawn),inactive
16,O=C(c1[nH]ncc1-c1ccc(Cl)cc1)C1CO1 (stereo not drawn),1.03 µM (active)
17,CCCc1nn2c(=O)cc(COC(=O)c3ccc(NC(=O)C(C)Oc4ccccc4)cc3)nc2s1 (stereo not drawn),inactive
18,COc1ccc(OC)c(-n2c(=S)[nH]c3cc(C(=O)N4CCCCC4)ccc3c2=O)c1,inactive
19,O=C(CCNC(=O)c1ccccc1Cl)NCc1ccco1,inactive
20,COc1ccccc1CNS(=O)(=O)c1ccc2c(c1)NC(=O)CS2,inactive
21,CCOC(=O)c1sc2nc(C)[nH]c(=O)c2c1C,inactive
22,CCCn1nc(C(=O)NNC(=O)CCOc2ccccc2OCC)c2ccccc2c1=O,inactive
23,CCOC(=O)c1cnc2c(c(C)nn2CC)c1Cl,inactive
24,CC(=O)c1ccc(N2CCN(S(=O)(=O)c3ccc4c(c3)CC(=O)N4C)CC2)cc1,inactive
25,CCCCOc1ccc(C(=O)NCC(=O)OCC(=O)c2c(N)n(C)c(=O)n(C)c2=O)cc1,inactive
26,CCOC(=O)CSc1ncc(-c2cccc(Cl)c2)cn1,inactive

row,Compound,Potency
1,COc1ccc(-c2nc3nc(C)cc(C)n3c2Nc2c(C)cccc2C)cc1,16.4 µM (active)
2,CC(=O)[C@@]12O[C@@H]1C[C@H]1[C@@H]3CC[C@H]4C[C@@H](O)CC[C@]4(C)[C@H]3CC[C@@]12C,inactive
3,Cc1cccc(-n2c(Cc3cc(=O)[nH]c(=O)[nH]3)nnc2SCC(=O)Nc2cccc(C(F)(F)F)c2)c1,inactive
4,CC(=O)Nc1cccc(OCC(=O)/C=C2\N(C)c3ccccc3C2(C)C)c1,6.51 µM (active)
5,O=c1c2ccccc2ncn1CCCCOc1ccccc1F,inactive
6,CCOc1ccccc1-n1c(SCC(=O)NCc2ccco2)nnc1-c1ccncc1,inactive
7,CC1CCCC(C)N1C(=O)CSc1nnnn1C1CCCC1 (stereo not drawn),inactive
8,O=C(CNCc1ccc(Cl)cc1)Nc1cccc(C(=O)O)c1,inactive
9,CC(=O)c1ccc(Nc2nc(C(N)c3ccccc3Cl)cs2)cc1 (stereo not drawn),14.6 µM (active)
10,O=C(NCCCN1CCOCC1)C1CCCN(S(=O)(=O)N2CCCCC2)C1 (stereo not drawn),inactive
11,O=C(c1cn(CC2CCCN(Cc3cc4ccccc4s3)C2)nn1)N1CCCC1 (stereo not drawn),inactive
12,Cc1cc(O)c(C(c2ccccc2)N2CCN(c3ccccc3F)CC2)c(=O)n1Cc1ccco1 (stereo not drawn),inactive
13,O=S(=O)(Nc1ccccc1)c1ccc(NS(=O)(=O)c2cccs2)cc1,inactive
14,O=C(NCC(=O)N1CCN(c2ccccc2F)CC1)c1cccs1,inactive
15,FC(F)(F)c1nnc2sc(-c3ccco3)nn12,inactive
16,NS(=O)(=O)c1ccc(CCNC(=O)CNC(=O)Cc2ccccc2)cc1,inactive
17,CCCSc1nc2[nH]ncc2c(=O)[nH]1,inactive
18,CC(=O)Nc1ccc(CN2CCC(Oc3ccc(C(=O)N4CCCC4)cc3)CC2)cc1,inactive
19,Cc1cc(C(C)(C)C)oc1C(=O)N(CC(=O)NC1CCCC1)Cc1ccc(Cl)cc1,9.2 µM (active)
20,CCOc1cc(NC(=S)NCCCOC)c(OCC)cc1NC(=O)c1ccco1,inactive
21,CC1(C)CCc2cc(S(=O)(=O)N3CCN(c4nc(-c5cccs5)nc5ccccc45)CC3)ccc2O1,inactive
22,CN(C(=O)COC(=O)Cn1cnc2c1c(=O)n(C)c(=O)n2C)C1(C#N)CCCCC1,inactive
23,COc1ccc(-n2c(-c3ccc(Cl)cc3)n[nH]c2=S)c(OC)c1,inactive
24,CCN(/N=C/c1ccccc1)c1cc(=O)n(C)c(=O)[nH]1,inactive
25,CC(=O)c1ccccc1OCc1ccc(C(=O)c2ccccc2)cc1,16.4 µM (active)
26,Cc1cccc(C)c1NC(=O)C(c1cccc(F)c1)N1CCN(C)CC1 (stereo not drawn),inactive

row,Compound,Potency
1,O=C(COc1ccc(-n2cnnn2)cc1)Nc1ccccc1Cl,inactive
2,Cc1cnc(NC(=O)CSc2nnc(-c3ccccc3)n2Cc2ccccc2)s1,inactive
3,COc1cc(OC)cc(C2=Cc3ccccc3C(CC(=O)c3ccco3)N2c2ccc(-c3cnc(OC)nc3)cc2)c1 (stereo not drawn),inactive
4,O=C(c1c(Cl)cccc1Cl)N1CCN(c2cccc3[nH]ccc23)CC1,inactive
5,COc1ccc2[nH]c(=O)c(CNc3ccc(C)c(C)c3)cc2c1,4.11 µM (active)
6,CCC(=O)Nc1ccc2nc(SCC(=O)N3CCc4ccccc43)sc2c1,16.4 µM (active)
7,CCc1ccc(Oc2coc3cc(O)ccc3c2=O)cc1,inactive
8,O=C(CCC(=O)Nc1ccccc1)N/N=C/c1ccccc1F,inactive
9,C[C@H](CO)N1C[C@H](C)[C@H](CN(C)CC2CC2)Oc2ccc(NC(=O)CCN3CCOCC3)cc2C1=O,inactive
10,N#C/C(=C\c1ccccc1C(F)(F)F)C(=O)Nc1ccccc1F,inactive
11,CCNC(=O)c1cccc(NC(=O)C2CC(=O)N(CCc3ccccc3)C2)c1 (stereo not drawn),inactive
12,COC(=O)[C@@H](Cc1ccccc1)NC(=O)NCCc1ccccc1,inactive
13,CCOC(=O)CSC1=Nc2ccccc2C2=NC(CCC(=O)NCc3ccc(F)cc3)C(=O)N12 (stereo not drawn),inactive
14,Nc1nc(Nc2ccccc2)nc(NCCO)c1[N+](=O)[O-],inactive
15,Cc1cc(O)ccc1-c1cc(C(=O)NCc2cc(C(F)(F)F)cc(C(F)(F)F)c2)[nH]n1,18.4 µM (active)
16,COc1ccc2oc(=O)c(C(=O)NCc3ccccn3)cc2c1,inactive
17,CCNC(=O)c1cc2n(n1)CCCN(Cc1ccc(C)cc1)C2=O,inactive
18,COc1ccc(Cc2nnc(SCC(=O)Nc3ccc(C)c(C)c3)o2)cc1OC,inactive
19,Cn1c(=O)cc(SCC(=O)N2CCCC2)c2cc(Cl)ccc21,inactive
20,c1ccc(-n2nnnc2NC2CCCCCC2)cc1,inactive
21,CC1CCCCN1C(=O)CCS(=O)(=O)Cc1ccccc1 (stereo not drawn),inactive
22,CN(CC(=O)NCCc1ccc(S(N)(=O)=O)cc1)CC(=O)Nc1ccc(F)c(F)c1F,inactive
23,CN(Cc1ccc2nsnc2c1)Cc1nc(Cc2cccc(F)c2)no1,inactive
24,CCN1CCN(c2cc(C)c3cc(NC(=O)c4cc(Cl)ccc4OC)ccc3n2)CC1,4.61 µM (active)
25,CC[n+]1c(C)n(-c2ccccc2)c2ccc(NC(C)=O)cc21,6.51 µM (active)
